Molecules are shown by their SMILES. Several values for one entry are separate records, joined by “and”; a condition that tells them apart may be missing. Equal values may be shown once. About 5,100 (1.5%) of roughly 340,000 compounds were called active. Many of the other results were omitted from the sample, so actives are more common in it than they were. A number with no mark means an inactive call.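 Rule for the calls: active = mean Tm shift, scaled 0 neutral to 100 positive control, at about 1.3% or above, every replicate too (limit read from the data); inconclusive = no clear call, values can overlap the other calls; inactive = the rest.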

Fibroblast growth factor 22 (Homo sapiens), sequence (Q9HCT0 whole entry, looked up): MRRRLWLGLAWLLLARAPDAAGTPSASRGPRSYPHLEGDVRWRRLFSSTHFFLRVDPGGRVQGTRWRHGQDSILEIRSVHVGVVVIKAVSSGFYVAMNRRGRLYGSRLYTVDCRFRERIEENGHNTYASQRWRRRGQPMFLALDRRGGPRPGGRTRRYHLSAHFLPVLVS

The test concerns the target Fibroblast growth factor 22 (Homo sapiens) (UniProt Q9HCT0). The test can be described thus: binders of human FGF22 protein, primary screen, FGF22 synaptogenesis inhibitor project, biophysical, thermal shift, single point (AID 651658). The following applies: recombinant FGF22 thermal shift, SYPRO orange fluorescence; at 9.99 µM; hits give high values; percent of sucrose octasulfate shift, DMSO zero.
On to `CO[C@H]1CN(C)C(=O)c2cc(NC(=O)Nc3ccccc3F)ccc2OC[C@H](C)N(C)C[C@H]1C`, for which the activity (Tm shift, normalised) is -0.052%. Turning to `C[C@@H]1CCCCO[C@H](CN(C)Cc2ccc3c(c2)OCO3)[C@H](C)CN([C@@H](C)CO)C(=O)c2cc(NS(=O)(=O)c3cccs3)ccc2O1`, the activity (Tm shift, normalised) was -0.357% and -0.044%.

For the compound `O=[N+]([O-])c1ccc(N2CCOCC2)cc1`, the activity (Tm shift, normalised) was -0.032%. Take `CNC(=O)C[C@H]1C(=O)N(c2ccc(OC)cc2)C[C@@H]1Cc1ccccc1`: the activity (Tm shift, normalised) is 43.3% (active). Take `Cc1ccc2[nH]cc(CCNC(=O)C3CCCCC3)c2c1`: the activity (Tm shift, normalised) is -0.161%.

`NS(=O)(=O)c1ccc(NC(=O)COC(=O)CCc2c[nH]c3ccccc23)cc1`: the activity (Tm shift, normalised) is 43.3% (active).

With `Cc1ccc(C(=O)NC(=S)Nc2ccc(N3CCOCC3)cc2)cc1`, the activity (Tm shift, normalised) was -0.25%. `COC(=O)Cc1nc2c(N)nc(N)nc2[nH]c1=O`: the activity (Tm shift, normalised) is 44% (active). As to `CCCc1cc(=O)[nH]c(SCC(=O)Nc2ccc(C(=O)Nc3ccccc3OC)cc2)n1`, the activity (Tm shift, normalised) was -0.412%.

For `O=C(C[C@H]1CC[C@H]2[C@@H](COC[C@@H](O)CN2S(=O)(=O)c2cccc(Cl)c2)O1)NC1CCCC1`, the activity (Tm shift, normalised) is -0.093%. As for `Cc1ccnc(NC(=O)CCNS(=O)(=O)c2ccc(C)c(C)c2)c1`, the activity (Tm shift, normalised) was -0.078%.

Consider `COc1ccccc1/C=N/N1CCN(Cc2ccccc2Cl)CC1`, for which the activity (Tm shift, normalised) was -0.025%. For the compound `O=C(CSCc1ccccc1)Nc1ccccc1`, the activity (Tm shift, normalised) is -0.128%.

For the compound `Nc1ccc(C(=O)OCC(=O)NC2CCS(=O)(=O)C2)cc1[N+](=O)[O-]` (stereo unspecified), the activity (Tm shift, normalised) is 43.7% (active). The same measure for `O=C(C[C@H]1C[C@H]2c3cc(NC(=O)Nc4ccccc4F)ccc3O[C@H]2[C@H](CO)O1)NCc1ccccn1`: 0.07%; for `CC(=O)N(C)C[C@@H]1Oc2ncc(C#Cc3ccccn3)cc2C(=O)N([C@@H](C)CO)C[C@@H]1C`: 0.165%; for `C[C@@H]1CCCCO[C@@H](CN(C)S(=O)(=O)c2ccccc2)[C@H](C)CN([C@H](C)CO)C(=O)c2cc(NC(=O)Nc3ccc4c(c3)OCO4)ccc2O1`: -0.98%. Turning to `CN1C(=O)CC(c2ccccc2)C1=O` (stereo unspecified), the activity (Tm shift, normalised) was 0.006%. For the compound `CC(C)NC(=O)N1[C@H](CNC(=O)CN(C)C)[C@@H](c2ccccc2)[C@@H]1CO`, the activity (Tm shift, normalised) is -0.154%.

Regarding `CC1=CC2=NC(=O)/C(=C/c3coc4ccccc4c3=O)C(=N)N2O1`, the activity (Tm shift, normalised) was 0.039%. As for `COc1ccc(-n2nnnc2SCC(=O)c2ccc(OC)c(OC)c2)cc1`, the activity (Tm shift, normalised) is -0.381%. Regarding `COc1ccccc1N(CC(=O)Nc1ccccc1C(=O)N1CCCC1)S(C)(=O)=O`, the activity (Tm shift, normalised) is 41.8%. Turning to `CCOc1c(OC)cccc1C(=O)NCC1(c2ccccc2)CCCC1`, the activity (Tm shift, normalised) was -0.318%. `O=C(Cn1cnc2c(OCc3ccccc3)ncnc21)NCCCn1ccnc1`: the activity (Tm shift, normalised) is 43.3% (active). Regarding `O=C(Nn1cnnc1)c1ccc([N+](=O)[O-])cc1`, the activity (Tm shift, normalised) was 42.7%. `Cc1ccc(-c2c[n+](CC(=O)Nc3ccccc3)c3n2CCC3)cc1`: the activity (Tm shift, normalised) is -0.075%. Turning to `Cc1ccc(S(=O)(=O)N(C)C[C@@H]2Oc3c(NC(=O)c4nc5ccccc5s4)cccc3C(=O)N([C@H](C)CO)C[C@@H]2C)cc1`, the activity (Tm shift, normalised) is -0.725%. For `O=C(C[C@H]1C[C@H]2c3cc(NC(=O)Nc4ccc(F)cc4)ccc3O[C@H]2[C@H](CO)O1)NCC1CC1`, the activity (Tm shift, normalised) is 0.011%.

For `COc1cccc(NC(=O)N2[C@@H]3CNC[C@H]2C3c2ccc(-c3ccncc3)cc2)c1` (stereo partly specified), the activity (Tm shift, normalised) is 0.042% and -0.443%.

With `O=C(c1cccnc1)N1CC(=O)N2[C@H](C1)[C@H](c1ccc(-c3ccccc3F)cc1)[C@@H]2CO`, the activity (Tm shift, normalised) is 0.042%. To `COc1ccccc1C(=O)Nn1cnnc1` belongs 0.115%; to `Cc1ccc(S(=O)(=O)Nc2nc3ccccc3s2)cc1[N+](=O)[O-]`, 2.09% (active). In the case of `Cc1ccc(S(=O)(=O)N(C)C)cc1NC(=O)c1ccccc1Br`, the activity (Tm shift, normalised) is -0.075%.

With `CCNC(=O)Nc1ccc2c(c1)C(=O)N(C)[C@@H]1CC[C@H](CC(=O)NC3CCCCC3)O[C@H]1CO2`, the activity (Tm shift, normalised) is -0.109%. The same measure for `OCCC1CN(Cc2ccc(Oc3ncccn3)cc2)CCN1CCc1ccccc1` (stereo unspecified): 0.032%; for `C[C@@H]1CCCCO[C@@H](CN(C)Cc2ccc(C(=O)O)cc2)[C@H](C)CN([C@H](C)CO)C(=O)c2cc(NS(=O)(=O)c3cccs3)ccc2O1`: -0.274%. As for `CN(c1ccccc1)S(=O)(=O)c1ccc(C(=O)N2CCN(c3ccccc3Cl)CC2)cc1`, the activity (Tm shift, normalised) is -0.343%. With `CC(C)NC(=O)Nc1ccc2c(c1)C(=O)N([C@H](C)CO)C[C@@H](C)[C@@H](CN(C)S(=O)(=O)c1ccc(Cl)cc1)OCCCC[C@H](C)O2`, the activity (Tm shift, normalised) is -0.402%.

`CC(C)Oc1ccccc1C(=O)NC(CO)C(=O)O` (stereo unspecified): the activity (Tm shift, normalised) was 42.8%.

With `O=C(/C=C/c1c(F)cccc1Cl)Nc1nn[nH]n1`, the activity (Tm shift, normalised) was 43.2% (active). To `Cc1ccc(S(=O)(=O)N2CCCCC2)cc1C(=O)N(C)CC(=O)Nc1cccc(F)c1` belongs -0.088%.

The values are drawn from PubChem BioAssay AID651658 (Broad Institute, 2012).
